In the supplement of paper PMC8047044:

Each molecule was assayed on Neuro-2a (assay: neurite formation score, plate-normalized to DMSO control mean 5.04 (score (0-8 scale)); higher = more or longer neurites). Conditions: 0.1 µM.
Experimental: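 Neuro-2a mouse neuroblastoma cells in PLL-coated 96-well plates were pre-treated for 1 h in DMEM(+) with each kinase inhibitor at 0.1 µM, then switched to serum-free DMEM(-) with inhibitor to induce neurite outgrowth and fixed about 2-3 h later. Three blinded observers scored neurite formation from 0 (no neurites) to 8 (long neurites on almost all cells).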

| Compound | neurite formation score |
| --- | --- |
| CN1CCN(c2cccc(Nc3nc4c(-c5ccc(S(C)(=O)=O)cc5)cccn4n3)c2)CC1 | 4.25 |
| Cc1cccc(CC(=O)N2CCc3c2ccc(-c2cn(C)c4ncnc(N)c24)c3F)n1 | 4.42 |
| COc1cccc(-c2cc(=O)c3ccccc3o2)c1N | 5.04 |
| Cc1cc(Nc2ncc(Cl)c(Nc3ccccc3S(=O)(=O)C(C)C)n2)c(OC(C)C)cc1C1CCNCC1 | 5.21 |
| Cc1cc(CN2CCN(c3c(Br)cnc4nc(-c5ccc(N6CCN(C)CC6)cc5)[nH]c34)CC2)no1 | 4.76 |
| Fc1cc(-c2cccc3ncc(-c4cnn(C5CCNCC5)c4)nc23)cc(F)c1CN1CCOCC1 | 4.09 |
| Cn1cnc(-c2cc3nccc(Oc4ccc(NC(=S)NC(=O)Cc5ccccc5)cc4F)c3s2)c1 | 4.92 |
| O=C1c2ccccc2-c2n[nH]c3cccc1c23 | 3.92 |
| O=c1c(O)c(-c2ccc(O)c(O)c2)oc2cc(O)cc(O)c12 [Quercetin] | 5.08 |
| Nc1ncnc2n[nH]c(Nc3ccc(F)cc3)c12 | 5.08 |
| c1cn2cc(-c3ccc4cn[nH]c4c3)nc(Nc3ccc(N4CCOCC4)cc3)c2n1 | 5.08 |
| Cc1ccc([N+](=O)[O-])cc1S(=O)(=O)N(C)/N=C/c1cnc2ccc(Br)cn12 | 3.08 |
| COc1cc(CCc2cc(NC(=O)c3ccc(N4CC(C)NC(C)C4)cc3)n[nH]2)cc(OC)c1 (stereo not given) | 4.21 |
| CC(C)n1nc(-c2ccc3oc(N)nc3c2)c2c(N)ncnc21 | 5.25 |
| Oc1cccc(-c2nc(N3CCOCC3)c3oc4ncccc4c3n2)c1 | 4.04 |
| Cc1[nH]c2ccccc2c1C1=C(NCCc2ccc(F)cc2)C(=O)N(C)C1=O | 2.42 |
| O=C(c1ccc(/C=C/c2n[nH]c3ccccc23)cc1)N1CCNCC1 | 1.92 |
| CNc1nc(Nc2cnn(C3CCN(C4COC4)CC3F)c2Cl)ncc1C(F)(F)F (stereo not given) | 4.75 |
| CN1CCN(C2CCN(C(=O)Nc3cc(Oc4ccc(NC(=O)C5(C(=O)Nc6ccc(F)cc6)CC5)c(F)c4)ccn3)CC2)CC1 [Golvatinib (E7050)] | 3.76 |
| CC1=C(C(=O)Nc2cc3cn[nH]c3cc2F)C(c2ccc(C(F)(F)F)cc2)CC(=O)N1 (stereo not given) | 4.21 |

| Compound | neurite formation score |
| --- | --- |
| O=C(Nc1ccc(-c2ccnc(Nc3ccc(N4CCOCC4)cc3)n2)cc1)C1CCCN1 (stereo not given) | 4.92 |
| NC(=O)c1cnc(N[C@@H]2CCCC[C@@H]2N)nc1Nc1cccc(-n2nccn2)c1 | 4.92 |
| O=c1cc(N2CCOCC2)oc2c1ccc1ccccc12 | 4.42 |
| Cc1cc(NC(=O)c2cccc(NC(=O)/C=C/CN(C)C)c2)ccc1Nc1nccc(-c2cccnc2)n1 | 4.58 |
| CN1CCN(c2ccc(C(=O)Nc3n[nH]c4ccc(Cc5cc(F)cc(F)c5)cc34)c(NC3CCOCC3)c2)CC1 [Entrectinib] | 0.751 |
| CCOc1cc2ncc(C#N)c(Nc3ccc(F)c(Cl)c3)c2cc1NC(=O)/C=C/CN(C)C [Pelitinib (EKB-569)] | 4.38 |
| CC1=CC(=O)C(C(C)C)=C/C1=N/OC(=O)c1ccccc1C [Poloxin] | 5.25 |
| CNC(=O)c1cc(Oc2ccc(NC(=O)Nc3cc(C(C)(C)C)nn3-c3ccc4ncccc4c3)c(F)c2)ccn1 [DCC-2036 (Rebastinib)] | 3.92 |
| Cc1cc(Nc2cc(N3CCN(C)CC3)nc(Sc3ccc(NC(=O)C4CC4)cc3)n2)n[nH]1 [VX-680 (MK-0457,Tozasertib)] | 3.58 |
| FC(F)(F)c1ccc(/C=C/c2nc(COc3ccc(CCCCn4ccnn4)cc3)co2)cc1 [Mubritinib (TAK 165)] | 4.76 |
| CCOc1cc(N2CCC(O)CC2)ccc1Nc1ncc2c(n1)N(C)c1ccccc1C(=O)N2C | 4.92 |
| C[C@@]1(C(=O)Nc2ccc(F)nc2)CCCN1c1nc(Nc2cc(C3CC3)n[nH]2)c2cccn2n1 | 4.38 |
| N#CC[C@H](C1CCCC1)n1cc(-c2ncnc3[nH]ccc23)cn1 | 5.04 |
| CCOc1ccn(-c2ccc(F)cc2)c(=O)c1C(=O)Nc1ccc(Oc2ccnc(N)c2Cl)c(F)c1 | 4.21 |
| Nc1nc(N)c2nc(-c3cccc(O)c3)c(-c3cccc(O)c3)nc2n1 | 3.38 |
| C=CC(=O)Nc1cc(Nc2nccc(-c3cn(C)c4ccccc34)n2)c(OC)cc1N(C)CCN(C)C | 3.76 |
| CN(C)S(=O)(=O)c1ccc2c(c1)/C(=C/c1cc3c([nH]1)CCCC3)C(=O)N2 | 4.75 |
| CS(=O)(=O)N1CCN(Cc2cc3nc(-c4cccc5[nH]ncc45)nc(N4CCOCC4)c3s2)CC1 | 5.21 |
| Cc1ccc(-c2csc3ncnc(SCCC(=O)O)c23)cc1 | 4.58 |
| CC[C@@H]1C(=O)N(C)c2cnc(Nc3ccc(C(=O)N[C@H]4CC[C@H](N5CCN(CC6CC6)CC5)CC4)cc3OC)nc2N1C(C)C [BI6727 (Volasertib)] | 4.25 |
